# Hits are enriched below; roughly 2.5% of the tested compounds scored in any of these assays.
# STAT3 binder – STAT3 binders, primary screen, biochemical, small molecule microarray, single point, set 2. AID 624138, 2012. Signal transducer and activator of transcription 3 (Homo sapiens), P40763. His-STAT3 binding, anti-His fluorescence. calls only. 17,000 compounds, 0.2% hits;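 active means compounds whose four printed spots each show fluorescence over background unusually high for their array block, chance value under 7%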
# NFkB SMM – binders of NF-kB p50 subunit, primary screen, biochemical, small molecule microarray, anti-His fluorescence; 17,000 compounds, 1.3% hits; anti-His fluorescence binding; AID 624139, 2012; calls only; Nuclear factor NF-kappa-B p105 subunit (Homo sapiens), P19838;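 active means spot fluorescence over background significantly raised, with a chance value under 7% in all four replicate spots of the compound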;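 further: probe protein is his-tagged human p50 processed subunit at 1 µg/ml; raw spot fluorescence signals with no normalization applied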
# p53 mut binder – binders of human mutant p53, primary screen, biochemical, small molecule microarray, anti-GST fluorescence. mutant tumor protein p53 (GST-tagged), Homo sapiens. small molecule microarray binding. calls only. 17,000 compounds, 0.4% hits. AID 624136, 2012;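 active means compounds whose four printed spots each glow above background more than chance allows, each with a p-value under 7%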
# c-Myc SMM – binders of human c-Myc, primary screen, biochemical, small molecule microarray, anti-His fluorescence. calls only. AID 624141, 2012. 17,000 compounds, 1.5% hits. His-c-Myc binding;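 active means spot fluorescence over background with P-value below 7% in all four replicate spots, showing protein binding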;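 further: score is binary with 100 for all four spots passing and 0 otherwise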
# Active calls of the source: *; i = inactive; · = no result given; + = active, no number.
SMILES,STAT3 binder,NFkB SMM,p53 mut binder,c-Myc SMM
CC(C)NC(=O)N(C)C[C@@H]1OCCCC[C@@H](C)Oc2ccc(NC(=O)Nc3ccc(C(F)(F)F)cc3)cc2C(=O)N([C@@H](C)CO)C[C@H]1C,i,i,i,i
COc1cccc(CN2CCN(C(=O)c3cc(-c4ccccn4)nc4ccc(Cl)cc34)CC2)c1,i,i,+,i
C[C@H]1CCCCO[C@@H](CN(C)C(=O)Nc2ccccc2)[C@@H](C)CN([C@@H](C)CO)C(=O)c2cc(NC(=O)c3ccncc3)ccc2O1,i,i,i,i
CN(C(=O)CSc1nnc(N)s1)c1ccccc1,i,i,i,i
CC(C)(Sc1ccc(CCN(CCCCC2CCCCC2)C(=O)NC2CCCCC2)cc1)C(=O)O,i,+,i,i
C[C@@H]1O[C@@H](O[C@@H]2[C@@H](O)[C@H](O[C@@H]3[C@@H](O)[C@H](C)O[C@@H](O[C@H]4[C@H](O[C@H]5CC[C@@]6(C)C(CC[C@]7(C)C6CC=C6[C@@H]8CC(C)(C)CC[C@]8(C(=O)O)CC[C@]67C)[C@]5(C)CO)OC[C@H](O)[C@@H]4O)[C@@H]3O)O[C@H](CO)[C@H]2O[C@@H]2O[C@H](CO)[C@@H](O[C@@H]3OC[C@@H](O)[C@H](O)[C@H]3O)[C@H](O)[C@H]2O)[C@H](O)[C@H](O)[C@H]1O (stereo partly specified),i,+,i,i
Cc1ccc(S(=O)(=O)N2CCC[C@H]2Cn2cc(CN3C(=O)COC[C@H]3c3ccccc3)nn2)cc1,i,i,+,i
CCCc1cc(=O)[nH]c(SCC(=O)Nc2cc(C)cc(C)c2)n1,i,i,i,i
CC1OC(OCC2OC(OCC3(C)C(O)CCC4(C)C3CCC3(C)C4CCC4C5=CC(C)(C)CCC5(C(=O)O)CCC43C)C(O)C(O)C2O)C(O)C(O)C1O (stereo unspecified),i,+,i,+
C[C@H]1CN([C@@H](C)CO)C(=O)c2cccc(NC(=O)NC3CCCCC3)c2O[C@H]1CN(C)S(=O)(=O)c1ccc(Cl)cc1,i,i,i,+
O=C1O[C@@H](c2ccccc2)[C@@H](c2ccccc2)N2[C@@H](c3ccc(OCCO)cc3)[C@]3(C(=O)Nc4ccc(C#CC5=CCCCC5)cc43)[C@@H](C(=O)N3CCCCCCC3)[C@H]12,+,i,+,i
CCn1c(SCc2cccc(OC)c2)nnc1-c1cccnc1,i,i,i,i
Cc1nnc(SCC(=O)Nc2ccc(Oc3ccccc3)cc2)s1,i,i,i,i
O=C(O)CCCC(=O)Nc1ccc(Br)cc1C(=O)O,i,+,i,+
C[C@@H]1CN([C@@H](C)CO)C(=O)c2cc(NC(=O)NC3CCCCC3)ccc2O[C@H]1CN(C)C(=O)Nc1ccc(C(F)(F)F)cc1,i,+,i,i
C[C@H]1CN([C@@H](C)CO)C(=O)c2cccc(NC(=O)NC3CCCCC3)c2O[C@H]1CN(C)C(=O)Nc1ccc(C(F)(F)F)cc1,i,i,i,i
COC(=O)C(CC#Cc1ccc2c(c1)[C@]1(C(=O)N2)[C@H](C(=O)N2CCCCCCC2)[C@H]2C(=O)O[C@H](c3ccccc3)[C@H](c3ccccc3)N2[C@@H]1c1ccc(OCCO)cc1)C(=O)OC,i,i,+,i
COC(=O)c1cccc2nc3c(C(C)O)cccc3nc12 (stereo unspecified),i,i,i,+
C[C@@H]1CN([C@@H](C)CO)C(=O)c2cccc(NC(=O)NC3CCCCC3)c2O[C@@H]1CN(C)C(=O)Nc1ccc(C(F)(F)F)cc1,i,+,i,+
C[C@@H]1CN([C@@H](C)CO)C(=O)c2cc(NC(=O)Nc3ccc4c(c3)OCO4)ccc2O[C@H]1CN(C)CC1CCCCC1,i,+,i,i
O=C1c2ccccc2C(=O)N1C1CCN(Cc2ccc(OCCO)cc2)CC1,i,i,i,i
CCCc1ccc(-c2cc(C(=O)NCc3ccccn3)c3ccccc3n2)cc1,i,i,i,i

# Source: PubChem BioAssay (Broad Institute)
